Some test systems named below: NCI-H23 lung; NCI-H226 lung; NCI-H322M lung; HOP-62 NSCLC; NCI-H460 lung; HOP-92 NSCLC; NCI-H522 lung; A549/ATCC NSCLC; 786-0 renal; COLO 205 colon; DU-145 prostate; K-562 leukemia; MALME-3M melanoma; MDA-MB-231 breast; RXF 393 renal; SF-268 CNS; SF-295 CNS; SF-539 CNS; UACC-257 melanoma; M14 melanoma.
What all share (assay): NCI-60 one-dose screen, 48 h (100 = growth as untreated, 0 = no growth, -100 = all killed)
Details in all cases: 10 µM unless noted

The values that follow come from PubChem BioAssay (NCI).

Compounds without any hit were thinned out: in the full panel of roughly 83,000, 20% have a hit.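 Testing used 96-well plates and a 48-hour single-concentration exposure. Example: -40 means 40% of the starting cells died.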 Unmarked numbers belong to inactive results. Activity calls are given as the source filed them. Rule for the calls: active = growth percent below 10; inactive = the rest.

Regarding `Cn1ccnc1C(=O)/C=C/c1ccc(CC(=O)Nc2ccc(S(F)(F)(F)(F)F)cc2)cc1`, the growth is -12.7% (active) in the assay with NCI-H23 lung; -15.3% (active) in the assay on NCI-H226 lung; -5.16% (active) with NCI-H322M lung; -73% (active) in the assay on HOP-62 NSCLC; -37.9% (active) with NCI-H460 lung; 5.09% (active) with HOP-92 NSCLC. In addition, the growth with NCI-H522 lung is -51.1% (active); in the assay on A549/ATCC NSCLC, -33.7% (active); in the assay on 786-0 renal, -82.7% (active); in the assay with COLO 205 colon it was -55.2% (active); in the assay on DU-145 prostate it was 8.82% (active); with K-562 leukemia it was 0.513% (active). Besides, the growth is 51.4% with MALME-3M melanoma; -2.8% (active) with MDA-MB-231 breast; -70.6% (active) in the assay on RXF 393 renal; 7.07% (active) in the assay on SF-268 CNS; -6.63% (active) in the assay with SF-295 CNS; -84.7% (active) in the assay on SF-539 CNS. The growth in the assay with UACC-257 melanoma is 54.6%; with M14 melanoma it was -27.4% (active).
On to `Nc1nc(N)c2nc(-c3cccc(O)c3)c(-c3cccc(O)c3)nc2n1`, for which the growth is 82.5% in the assay on NCI-H23 lung; 78.5% in the assay with NCI-H226 lung; 47% in the assay on NCI-H322M lung; 54.1% with HOP-62 NSCLC; 92.8% in the assay on NCI-H460 lung; 49.5% in the assay on HOP-92 NSCLC. The growth in the assay with NCI-H522 lung is 49.3%; in the assay on A549/ATCC NSCLC, 75.1%; in the assay on 786-0 renal, 65.7%; with COLO 205 colon, 79%; with DU-145 prostate, 80.8%; with K-562 leukemia, 28.5%. In addition, the growth is 91.3% with MALME-3M melanoma; 96.5% in the assay with MDA-MB-231 breast; 70.8% with RXF 393 renal; 58.2% in the assay with SF-268 CNS; 89.8% with SF-295 CNS; 81.7% in the assay on SF-539 CNS. Also, the growth in the assay on UACC-257 melanoma is 65.4%; in the assay with M14 melanoma, 87.5%.
`COc1c(OCCCN2CCOCC2)ccc2c3n(c(=NC(=O)c4cnc(N)nc4)nc12)CCN3`: the growth in the assay with NCI-H23 lung is 20.6%; with NCI-H226 lung, 23.7%; in the assay with NCI-H322M lung it was -12.6% (active); in the assay with HOP-62 NSCLC, 12.4%; in the assay with NCI-H460 lung, 9.88% (active); with HOP-92 NSCLC, -14.6% (active). Moreover, the growth in the assay on NCI-H522 lung was 9.59% (active); in the assay on A549/ATCC NSCLC, -5.58% (active); with 786-0 renal, -4.92% (active); with COLO 205 colon, -18.6% (active); with DU-145 prostate it was 21.8%; with K-562 leukemia it was 21.8%. Also, the growth is -21.2% (active) with MALME-3M melanoma; 17.1% in the assay on MDA-MB-231 breast; -40.7% (active) in the assay with RXF 393 renal; 24.6% with SF-268 CNS; -15.4% (active) with SF-295 CNS; -51.5% (active) in the assay on SF-539 CNS. Moreover, the growth in the assay with UACC-257 melanoma was -13.8% (active); with M14 melanoma it was 10.4%.
For the compound `COc1cc2ncnc3c2cc1OCCCCCN(C)Cc1ccc(Br)cc1N3`, the growth is 70.2% in the assay on NCI-H23 lung; 88.3% with NCI-H226 lung; 0.138% (active) in the assay with NCI-H322M lung; 74.5% in the assay with HOP-62 NSCLC; 36.7% in the assay on NCI-H460 lung; 64.6% in the assay with HOP-92 NSCLC. Moreover, the growth is -9.44% (active) with NCI-H522 lung; 35.1% in the assay with A549/ATCC NSCLC; 68.7% in the assay on 786-0 renal; 51.3% in the assay on COLO 205 colon; 31.1% with DU-145 prostate; 26.1% in the assay on K-562 leukemia. For the same compound, the growth in the assay with MALME-3M melanoma was 71.8%; with MDA-MB-231 breast, 63.7%; with RXF 393 renal, 69.3%; in the assay with SF-268 CNS, 65.1%; in the assay with SF-295 CNS it was 78.7%; in the assay on SF-539 CNS it was 88.6%. The growth with UACC-257 melanoma was 31.5%; in the assay with M14 melanoma, 36.9%.
On to `Cn1cc(-c2ncnc3ccc(-c4cnc(Cl)c(NS(C)(=O)=O)c4)cc23)c2ccccc21`, for which the growth in the assay with NCI-H23 lung is 29.7%; in the assay on NCI-H226 lung it was 16.4%; in the assay with NCI-H322M lung, 0.878% (active); with HOP-62 NSCLC, 16.2%; in the assay on NCI-H460 lung, 8.88% (active); with HOP-92 NSCLC it was -8.63% (active). Moreover, the growth is 17% in the assay with NCI-H522 lung; 6.57% (active) in the assay on A549/ATCC NSCLC; 12% with 786-0 renal; 16.4% with COLO 205 colon; 25.2% in the assay with DU-145 prostate; 48.4% with K-562 leukemia. Also, the growth in the assay with MALME-3M melanoma was -13.6% (active); in the assay on MDA-MB-231 breast, 27.9%; in the assay on RXF 393 renal, -26.7% (active); with SF-268 CNS, 27.5%; in the assay with SF-295 CNS, -9.66% (active); in the assay with SF-539 CNS, -11.1% (active). Also, the growth is 5.53% (active) with UACC-257 melanoma and 9.65% (active) in the assay on M14 melanoma.
`O=C(Cn1ccnc1)Nc1ccc(-c2nc3ccccc3s2)cc1`: the growth in the assay with NCI-H23 lung is 57.4%; in the assay with NCI-H226 lung, 66.6%; with NCI-H322M lung, 98.3%; with HOP-62 NSCLC, 83.8%; with NCI-H460 lung, 79.8%; in the assay with HOP-92 NSCLC, 75.8%. Moreover, the growth is 74.7% in the assay with NCI-H522 lung; 70.3% with A549/ATCC NSCLC; 78% with 786-0 renal; 80.8% with COLO 205 colon; 81.1% in the assay with DU-145 prostate; 39.6% in the assay with K-562 leukemia. Besides, the growth with MALME-3M melanoma was 81.8%; in the assay with MDA-MB-231 breast, 80.1%; in the assay with RXF 393 renal it was 102%; in the assay with SF-268 CNS, 81.1%; in the assay on SF-295 CNS, 65.5%; in the assay with SF-539 CNS, 81.3%. The growth with UACC-257 melanoma was 67.6%; in the assay with M14 melanoma, 94.4%.
`CSc1nc2ncncc2[nH]1`: the growth in the assay on NCI-H23 lung is 101%; in the assay with NCI-H226 lung it was 92.5%; with NCI-H322M lung, 102%; in the assay with HOP-62 NSCLC, 82.5%; in the assay with NCI-H460 lung, 110%; in the assay with HOP-92 NSCLC it was 153%. Besides, the growth in the assay on NCI-H522 lung was 101%; in the assay on A549/ATCC NSCLC, 103%; in the assay with 786-0 renal it was 93.9%; in the assay with COLO 205 colon, 120%; with DU-145 prostate it was 112%; in the assay on K-562 leukemia, 93.9%. In addition, the growth in the assay with MALME-3M melanoma was 111%; with MDA-MB-231 breast, 99.3%; with RXF 393 renal, 45.4%; in the assay with SF-268 CNS, 105%; in the assay on SF-295 CNS, 81%; with SF-539 CNS it was 89.6%. The growth with UACC-257 melanoma is 114%; in the assay with M14 melanoma, 90.7%.
As for `Cc1nc(Nc2n[nH]c3c2CN(C(=O)N[C@H](CN(C)C)c2ccccc2)C3(C)C)c2sccc2n1`, the growth in the assay on NCI-H23 lung was -22.8% (active); with NCI-H226 lung it was -25.2% (active); in the assay with NCI-H322M lung, -19.1% (active); in the assay with HOP-62 NSCLC it was -46.5% (active); with NCI-H460 lung, -42.8% (active); in the assay on HOP-92 NSCLC it was -62.4% (active). Also, the growth with NCI-H522 lung was -45% (active); in the assay on A549/ATCC NSCLC it was 0.0643% (active); in the assay with 786-0 renal it was -15% (active); with COLO 205 colon, -88.6% (active); with DU-145 prostate, 6.06% (active); in the assay with K-562 leukemia, 4.69% (active). Besides, the growth was -71.4% (active) with MALME-3M melanoma; -29.1% (active) in the assay with MDA-MB-231 breast; -77.3% (active) in the assay with RXF 393 renal; -18.4% (active) in the assay with SF-268 CNS; -3.9% (active) in the assay with SF-295 CNS; -54.8% (active) in the assay on SF-539 CNS. In addition, the growth was -54.6% (active) in the assay with UACC-257 melanoma and -54.8% (active) with M14 melanoma.
